# Results filed as inconclusive are left out. Entries that show only a call come without a potency. The source made the active and inactive calls. Unless noted, calls come from the whole dose curve; as a rule, active = well fitted curve in the direction sought with a large enough effect; inconclusive = small, poorly fitted or top-dose-only effect, or another doubt; inactive = no such curve, though single readings can be large; an effect the other way counts as inactive or inconclusive.
# Legend:
# [1] = AP1 Signaling Pathway (AID 357; active = well fitted curve in either direction with a large enough effect, not every such curve was filed as active;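 note: ME-180 reporter cells stimulated with EGF at its EC50 level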); conditions: ME-180 AP-1-bla reporter, EGF-induced, beta-lactamase ratio, 5 h; at 7.69 µM (top of the series) unless noted
# In short: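 AP-1-bla ME-180 cells, Opti-MEM + 0.5% dialyzed FBS, plated overnight 37 °C. Cpd titration + EC50 EGF, 5 h 37 °C. CCF4 2.5 h RT; ex 405, em 460/530 ratio → %activity, AC50.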
# [2] = biological target: 3',5'-cyclic-AMP phosphodiesterase 4B (Homo sapiens) (UniProt Q07343); test: qHTS Assay for Inhibitors of PDE-IV (AID 607; active = well fitted activation curve with a large enough effect in the main read-out, with a control signal flat, not every such curve was filed as active)
# In short: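 The readout is membrane depolarisation from a cAMP-sensing CNG channel, detected with a potential dye at ex 535/em 590. Cells were HEK293-derived (endogenous PDE-IV) at 1000 cells/well, titrated up to 22.9 uM final.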
# [3] = qHTS Assay for Identification of Small Molecule Agonists for Hypoxia Response Element Signaling Pathway (AID 914; active = well fitted activation curve with a large enough effect in the signal ratio, with a control signal flat, not every such curve was filed as active; the % refers to the signal ratio); conditions: ME-180 (cervical carcinoma) HRE-bla reporter, beta-lactamase ratio, CoCl2, 17 h; activation: stronger effect = higher value
# In short: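 A beta-lactamase reporter under hypoxia response element control in ME-180 cells served as the system. Compound titrations plus EC50 CoCl2 ran 17 h at 37 degrees Celsius; AC50 values were fitted from %Activity.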
# [4] = biological target: Dual specificity protein kinase CLK4 (Homo sapiens) (UniProt Q9HAZ1); test: qHTS Assay for Inhibitors of CDC-like Kinase 4 (ADP-Glo Assay) (AID 1771); note: nearly all actives have a fitted effect of over 70% in size; note: potency is the fitted concentration of half-maximal effect
# In short: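 Kinase reaction: Clk4 at 25 nM, RS repeat peptide substrate at 100 uM, ATP at 1 uM, 1 hr, room temperature. Product ADP detected as luciferase signal via ADP-Glo.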
# [5] = biological target: Dual specificity protein kinase CLK4 (Homo sapiens) (UniProt Q9HAZ1); test: qHTS Assay for Inhibitors of CDC-like Kinase 4 (ADP-FP Assay) (AID 1795); note: nearly all actives have a fitted effect of over 60% in size; note: potency is the fitted concentration of half-maximal effect;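 for activity change, negative = inhibition: recombinant human CLK4 phosphorylating RS repeat peptide at 1 µM ATP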
# In short: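 Inhibition of ADP formation by 6.25 nM Clk4 is measured using 1 uM ATP and 100 uM RS repeat peptide over one hour. Produced ADP displaces a fluorescent tracer from antibody, lowering polarization.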
# [6] = biological target: Cytochrome P450 3A4 (Homo sapiens) (UniProt P08684); test: qHTS Assay for Inhibitors and Substrates of Cytochrome P450 3A4 (AID 884); note: potency is the fitted concentration of half-maximal effect; nearly all actives have a fitted effect of over 50% in size
# In short: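 20 nM human CYP3A4 with 25 uM Luciferin-PPXE (at KM) in 200 mM KPO4, preincubated 10 min with compound; NADPH regeneration started a 60 min RT reaction. Luciferin detected by luminescence, normalized to 57 uM ketoconazole as full inhibition.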
# [7] = biological target: Cytochrome P450 3A4 (Homo sapiens) (UniProt P08684); test: qHTS Assay for Activators of Cytochrome P450 3A4 (AID 885); note: nearly all actives have a fitted effect of over 65% in size
# In short: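 Steps: enzyme/substrate mix dispensed; compound added, 10 min RT; NADPH regeneration solution added, 60 min RT; luciferin detection buffer stops reaction; 20 min later luminescence measured.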
# [8] = biological target: Cytochrome P450 2C19 (Homo sapiens) (UniProt P33261); test: qHTS Assay for Inhibitors and Substrates of Cytochrome P450 2C19 (AID 899); note: potency is the fitted concentration of half-maximal effect; nearly all actives have a fitted effect of over 60% in size
# In short: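 Human CYP2C19 (5nM) with Luciferin-H EGE at 10uM (its KM) in 50mM KPO4 was preincubated with compound for 10 min at 37C. NADPH regeneration started a 60 min 37C reaction. Luciferin was read by luminescence, normalized to 57uM ketoconazole.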
# [9] = HepG2 viability counterscreen (readout 1: protease activity) against the NCATS DSHEA and TCM libraries (AID 1794841);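 note: cells exposed to compounds for about 24 h before the protease read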
# In short: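 Cytotoxicity was assessed in HepG2 cells plated at 1,000 cells/well and exposed for about 24 hours to a concentration series. Protease activity and ATP content were measured sequentially in each well.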
# [10] = biological target: Cytochrome P450 2C9 (Homo sapiens) (UniProt P11712); test: qHTS for inhibitors of CYP2C9 against the NCATS DSHEA and TCM libraries (AID 1919973);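 note: luminogenic pro-luciferin CYP2C9 substrate turned into luciferin with NADPH regeneration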
# In short: (§1)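 Light output from converted D-luciferin reports remaining CYP activity. Compounds preincubate with enzyme and substrate for 15 min; NADPH regeneration (1x final) runs the reaction for 30-45 min.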
# [11] = qHTS assay for small molecule antagonists of retinoid X receptor alpha signaling (AID 588546; active = well fitted inhibition curve with a large enough effect in the signal ratio, with a control signal flat, not every such curve was filed as active; the % refers to the signal ratio;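 note: cells stimulated with 9-cis-retinoic acid as agonist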); conditions: HEK293T RXRa-UAS-bla, beta-lactamase ratio, antagonist mode; measured here: W530 green channel, cytotoxicity proxy
# In short: (§2)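 Beta-lactamase reporter inhibition, read as CCF4 fluorescence ratio (ex 405, em 460/530 nm) after 2 h at RT. HEK293T UAS-bla cells, 2500/well, were stimulated with 9-cis-RA at 500 or 100 nM final alongside test compound for 18 h at 37 C.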
# [12] = biological target: Retinoic acid receptor RXR-alpha (Homo sapiens) (UniProt P19793); test: as above; conditions: HEK293T RXRa-UAS-bla, beta-lactamase ratio, antagonist mode
# In short: as §2
# [13] = qHTS assay for environmental chemicals that activate the Aryl hydrocarbon Receptor (AhR) signaling pathway (AID 651777); conditions: 1A2-DRE human hepatoma cells, luciferase, 24 h; activation: stronger effect = higher value; note: nearly all actives have a fitted effect of over 15% in size
# In short: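 Reporter gene assay: hepatoma cells with DRE/CYP1A2-luciferase, 24 hr compound incubation at 37 C, 5% CO2, luminescence after One-Glo (30 min, RT).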
# [14] = biological target: Peroxisome proliferator-activated receptor alpha (Homo sapiens) (UniProt Q07869); test: qHTS assay for small molecule agonists of the peroxisome proliferator-activated receptor alpha (PPARalpha) signaling pathway (AID 651778); conditions: PathHunter PPARalpha complementation, chemiluminescence, 6 h; max response: stronger effect = higher value
# In short: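 Cells plated at 2,000/well and held overnight at 37 C, 5% CO2, then compound added by pin tool for 6 hr; after PathHunter detection reagent and 60 min at room temperature, chemiluminescence from enzyme complementation was read.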
# [15] = qHTS assay for small molecule agonists of the antioxidant response element (ARE) signaling pathway measured by Nrf2-dependant transcriptional activity - cell viability counter screen (AID 720653; active = well fitted curve in the direction sought with a large enough effect in the repeat runs; an effect the other way counts as inactive or inconclusive); conditions: ARE-bla HepG2 viability, CellTiter-Glo ATP luminescence, 16 h; max response: stronger effect = lower value
# In short: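 ARE-bla HepG2 cells (2,000/well) rested 5 hrs at 37C/5% CO2, then exposed to compounds in DMSO for 16 hrs. Viability was read in the same wells as intracellular ATP by luminescence, 30 min at room temperature after reagent addition.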
# [16] = qHTS assay for cell viability of HEK293 cells (AID 743288); conditions: ATP luminescence (CellTiter-Glo), 18 h; max response: stronger effect = lower value; note: nearly all actives have a fitted effect of over 50% in size
# In short: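 The Tox21 protocol used parental HEK293 cells treated for 18 h at 37 C with compounds delivered by pintool; ATP-coupled luminescence after 30 min at room temperature gave viability.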
# [17] = qHTS assay for cell viability of the p53RE-bla HCT-116 cell line (AID 743292); note: nearly all actives have a fitted effect of over 55% in size
# In short: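 ATP-based luminescence, 16 h compound exposure at 37 C, p53RE-bla HCT-116 cells at 4,000/well.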
# [18] = biological target: Cytochrome P450 2C19 (Homo sapiens) (UniProt P33261); test: qHTS for inhibitors of CYP2C19 against the NCATS DSHEA and TCM libraries (AID 1919974);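 note: luminescence from luciferin released by CYP2C19 oxidation of a pro-luciferin substrate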
# In short: as §1
# Chain of Cytochrome P450 3A4 (Homo sapiens) (P08684 whole entry, looked up): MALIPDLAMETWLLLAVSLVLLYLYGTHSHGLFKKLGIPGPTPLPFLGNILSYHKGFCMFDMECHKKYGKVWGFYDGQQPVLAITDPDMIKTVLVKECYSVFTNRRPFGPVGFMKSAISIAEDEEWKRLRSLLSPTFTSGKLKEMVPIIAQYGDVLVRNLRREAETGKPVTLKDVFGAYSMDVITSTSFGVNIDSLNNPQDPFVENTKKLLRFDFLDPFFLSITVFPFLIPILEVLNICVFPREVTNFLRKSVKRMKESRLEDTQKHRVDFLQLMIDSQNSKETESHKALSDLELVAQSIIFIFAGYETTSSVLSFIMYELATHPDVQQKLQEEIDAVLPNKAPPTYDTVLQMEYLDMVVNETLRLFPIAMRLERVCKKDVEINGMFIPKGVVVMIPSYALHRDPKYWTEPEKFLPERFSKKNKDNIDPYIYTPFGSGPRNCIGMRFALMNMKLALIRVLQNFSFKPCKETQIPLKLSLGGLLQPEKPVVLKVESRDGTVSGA
# Chain of Cytochrome P450 2C9 (Homo sapiens) (P11712 whole entry, looked up): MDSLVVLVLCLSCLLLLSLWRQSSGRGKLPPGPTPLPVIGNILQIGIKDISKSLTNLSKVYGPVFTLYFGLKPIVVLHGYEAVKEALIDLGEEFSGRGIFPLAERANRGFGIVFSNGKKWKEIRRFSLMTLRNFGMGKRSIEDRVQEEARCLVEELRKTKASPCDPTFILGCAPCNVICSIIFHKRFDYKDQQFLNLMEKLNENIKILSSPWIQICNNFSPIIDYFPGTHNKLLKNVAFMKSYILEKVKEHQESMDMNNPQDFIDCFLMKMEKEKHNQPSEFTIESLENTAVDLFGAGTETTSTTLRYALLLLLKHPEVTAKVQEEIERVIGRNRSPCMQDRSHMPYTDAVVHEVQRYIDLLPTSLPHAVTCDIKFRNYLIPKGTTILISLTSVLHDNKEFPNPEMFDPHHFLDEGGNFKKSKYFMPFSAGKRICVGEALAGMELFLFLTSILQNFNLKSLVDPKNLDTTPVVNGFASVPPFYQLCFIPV
# Chain of 3',5'-cyclic-AMP phosphodiesterase 4B (Homo sapiens) (Q07343 whole entry, looked up): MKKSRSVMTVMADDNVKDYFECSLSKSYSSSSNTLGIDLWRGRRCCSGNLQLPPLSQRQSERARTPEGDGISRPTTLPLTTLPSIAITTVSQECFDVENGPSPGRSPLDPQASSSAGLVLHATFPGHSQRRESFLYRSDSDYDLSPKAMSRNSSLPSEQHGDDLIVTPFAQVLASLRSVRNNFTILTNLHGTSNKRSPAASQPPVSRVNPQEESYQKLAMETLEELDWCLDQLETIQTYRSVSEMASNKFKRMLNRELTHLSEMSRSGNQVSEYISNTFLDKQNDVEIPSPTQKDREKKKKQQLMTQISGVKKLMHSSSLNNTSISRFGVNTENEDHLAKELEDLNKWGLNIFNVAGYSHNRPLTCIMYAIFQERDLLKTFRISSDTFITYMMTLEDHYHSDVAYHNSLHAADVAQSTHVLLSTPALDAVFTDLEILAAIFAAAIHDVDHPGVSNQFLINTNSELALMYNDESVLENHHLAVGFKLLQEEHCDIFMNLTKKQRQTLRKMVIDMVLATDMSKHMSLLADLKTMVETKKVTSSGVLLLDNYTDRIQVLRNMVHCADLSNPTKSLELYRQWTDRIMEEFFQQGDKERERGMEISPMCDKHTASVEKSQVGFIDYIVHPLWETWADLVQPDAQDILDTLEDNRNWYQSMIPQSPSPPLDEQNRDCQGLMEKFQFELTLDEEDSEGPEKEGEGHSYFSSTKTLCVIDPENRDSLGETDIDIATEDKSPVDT
# Chain of Dual specificity protein kinase CLK4 (Homo sapiens) (Q9HAZ1 whole entry, looked up): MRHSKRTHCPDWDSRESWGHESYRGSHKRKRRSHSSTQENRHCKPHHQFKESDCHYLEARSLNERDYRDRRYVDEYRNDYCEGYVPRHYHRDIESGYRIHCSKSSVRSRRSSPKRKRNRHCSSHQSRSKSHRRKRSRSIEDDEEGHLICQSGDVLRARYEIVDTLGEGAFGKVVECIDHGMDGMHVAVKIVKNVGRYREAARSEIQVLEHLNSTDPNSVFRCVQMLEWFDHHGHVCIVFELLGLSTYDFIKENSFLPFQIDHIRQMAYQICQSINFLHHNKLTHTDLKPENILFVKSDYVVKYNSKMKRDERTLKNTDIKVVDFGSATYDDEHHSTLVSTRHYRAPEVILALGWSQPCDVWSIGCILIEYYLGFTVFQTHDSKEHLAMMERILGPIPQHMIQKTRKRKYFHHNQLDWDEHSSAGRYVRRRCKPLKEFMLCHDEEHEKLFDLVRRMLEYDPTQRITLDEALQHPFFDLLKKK
# Chain of Cytochrome P450 2C19 (Homo sapiens) (P33261 whole entry, looked up): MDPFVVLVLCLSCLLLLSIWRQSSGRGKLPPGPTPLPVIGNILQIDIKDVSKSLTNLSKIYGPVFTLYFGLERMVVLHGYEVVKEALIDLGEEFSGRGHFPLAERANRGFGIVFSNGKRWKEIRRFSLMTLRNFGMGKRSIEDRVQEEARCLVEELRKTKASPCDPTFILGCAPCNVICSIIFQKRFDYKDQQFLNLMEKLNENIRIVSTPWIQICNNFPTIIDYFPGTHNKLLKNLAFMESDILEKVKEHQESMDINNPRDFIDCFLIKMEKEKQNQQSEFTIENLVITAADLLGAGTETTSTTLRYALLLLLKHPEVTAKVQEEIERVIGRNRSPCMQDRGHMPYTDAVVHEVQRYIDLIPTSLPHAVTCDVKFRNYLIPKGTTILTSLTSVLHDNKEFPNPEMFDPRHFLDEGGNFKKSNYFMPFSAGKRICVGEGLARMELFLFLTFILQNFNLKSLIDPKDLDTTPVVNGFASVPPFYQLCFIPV
# Chain of Peroxisome proliferator-activated receptor alpha (Homo sapiens) (Q07869 whole entry, looked up): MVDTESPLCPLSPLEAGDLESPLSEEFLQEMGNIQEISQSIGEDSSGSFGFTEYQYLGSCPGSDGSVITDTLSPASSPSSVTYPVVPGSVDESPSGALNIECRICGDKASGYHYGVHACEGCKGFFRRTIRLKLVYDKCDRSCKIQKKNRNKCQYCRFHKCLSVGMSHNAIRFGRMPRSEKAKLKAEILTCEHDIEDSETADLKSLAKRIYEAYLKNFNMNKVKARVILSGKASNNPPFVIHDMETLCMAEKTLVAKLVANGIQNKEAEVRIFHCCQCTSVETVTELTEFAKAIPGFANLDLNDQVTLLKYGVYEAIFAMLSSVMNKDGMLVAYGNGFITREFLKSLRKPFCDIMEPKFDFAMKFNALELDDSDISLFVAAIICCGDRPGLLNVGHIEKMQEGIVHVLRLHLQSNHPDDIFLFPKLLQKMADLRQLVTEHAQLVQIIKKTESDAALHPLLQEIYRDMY
# Chain of Retinoic acid receptor RXR-alpha (Homo sapiens) (P19793 whole entry, looked up): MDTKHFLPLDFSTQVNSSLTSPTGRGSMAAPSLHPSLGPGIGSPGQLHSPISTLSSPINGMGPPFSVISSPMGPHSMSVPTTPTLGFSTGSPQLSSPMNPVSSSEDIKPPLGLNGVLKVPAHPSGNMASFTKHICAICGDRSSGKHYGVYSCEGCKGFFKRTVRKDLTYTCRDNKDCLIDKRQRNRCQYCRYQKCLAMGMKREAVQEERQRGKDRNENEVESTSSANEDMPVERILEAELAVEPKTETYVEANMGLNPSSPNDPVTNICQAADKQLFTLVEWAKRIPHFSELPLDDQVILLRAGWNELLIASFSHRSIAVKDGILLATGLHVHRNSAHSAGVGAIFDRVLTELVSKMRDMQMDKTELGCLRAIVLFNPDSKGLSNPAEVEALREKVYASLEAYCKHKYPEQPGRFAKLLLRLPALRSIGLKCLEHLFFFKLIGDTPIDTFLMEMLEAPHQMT
smiles,measurement,setting,value
COc1ccccc1-c1nccc(N2CCN(C)CC2)n1,"activity change, negative = inhibition",[1],15.6% (inactive)
same,Potency,[2],inactive
same,activation,[3],26.2% (inactive)
same,Potency,[4],inactive
same,Potency,[5],inactive
COc1ccc(Oc2ncc3nc(-c4ccccc4)c(=O)n(C[C@H]4CCCO4)c3n2)cc1,Potency,[2],inactive
same,Potency,[4],inactive
same,Potency,[5],inactive
Cc1ccccc1-c1nc(Nc2ccncc2)c2ccccc2n1,"activity change, negative = inhibition",[1],-17.3% (inactive)
same,Potency,[6],6.31 µM (active)
same,outcome,[7],inactive
same,Potency,[4],25.1 µM (active)
same,Potency,[5],inactive
COc1cccc(Cn2c(=O)cnc3cnc(Nc4cccc(OC)c4)nc32)c1,Potency,[2],inactive
same,Potency,[6],2 µM (active)
same,outcome,[7],inactive
same,Potency,[8],3.98 µM (active)
same,Potency,[4],2.24 µM (active)
CN1CCN(c2ncc3nc(-c4cccc(C#N)c4)c(=O)n(CCc4ccccc4)c3n2)CC1,"activity change, negative = inhibition",[1],11.8% (inactive)
same,Potency,[2],inactive
same,Potency,[4],inactive
COc1ccc2[nH]cc(CCNc3ncncc3-c3cccc(C#N)c3)c2c1,"activity change, negative = inhibition",[1],-18.6% (inactive)
same,Potency,[2],inactive
same,Potency,[4],25.1 µM (active)
CC/C=C\C/C=C\C/C=C\C/C=C\CCCCC(=O)O,"activity change, negative = inhibition",[9],-7.13% [at 3.42 µM] (inactive)
same,"activity change, negative = inhibition",[10],-16.1% [at 4.27 µM] (inactive)
COc1cccc(Nc2ncc3nc(-c4cccs4)c(=O)n(C[C@H]4CCCO4)c3n2)c1,Potency,[2],inactive
same,Potency,[4],inactive
COc1ccc2[nH]cc(CCNc3ncncc3-c3ccc4c(c3)OCO4)c2c1,"activity change, negative = inhibition",[1],-27.8% (inactive)
same,Potency,[2],inactive
same,Potency,[4],7.08 µM (active)
same,Potency,[5],10 µM (active)
C=CC(C)(CCC=C(C)C)OC(C)=O (stereo unspecified),max response,[11],-5.27%
same,max response,[12],-7.97% (inactive)
same,activation,[13],3.8% (inactive)
same,max response,[14],-0.802% (inactive)
same,max response,[15],-13.5% (inactive)
same,max response,[16],-14.2% (inactive)
same,Potency,[17],inactive
same,outcome,[9],inactive
same,Potency,[10],inactive
same,Potency,[18],inactive
COCCn1c(=O)c(-c2cccs2)nc2cnc(N3CCNCC3)nc21,Potency,[2],inactive
same,outcome,[7],inactive
same,Potency,[4],inactive
same,Potency,[5],inactive
CN(CC(=O)O)C(=N)N,outcome,[9],inactive
same,Potency,[10],inactive
Cc1cccc(CNc2ncncc2-c2ccccc2CN(C)C)c1,"activity change, negative = inhibition",[1],1.18% (inactive)
same,Potency,[2],inactive
same,Potency,[4],inactive

# Source: PubChem BioAssay (NCATS)
